Assay [1] addresses Glucocorticoid receptor (Homo sapiens) (UniProt P04150). As to the kind of experiment: GR-GFP Redistribution (AID 450;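 active = compounds whose dose series gives a full or clear partial fitted curve of increased nuclear translocation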; note: potency is the fitted concentration of half-maximal effect). The note with it: U2OS GR-GFP nuclear translocation, laser cytometry, 2 h.
Assay [2] shares this target. Description: GR-EFC Redistribution (AID 451; calls by dose curve; note: potency is the fitted concentration of half-maximal effect). The following applies: CHO-K1 GR-EFC translocation, beta-gal luminescence, 2 h. In a few lines:
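Translocation of GR-ED fusion to nuclear EA restores b-gal, read by luminescence after 1 h room-temperature detection. Engineered CHO-K1 biosensor cells, 1,000/well, exposed 2 h at 37 C to titrations up to 46 uM final.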

For assay [3], the target named is Mitogen-activated protein kinase 10 (Mus musculus) (UniProt Q61831). As to the kind of experiment: JNK3 AlphaScreen Assay (AID 530; active = well fitted curve in either direction with a large enough effect, not every such curve was filed as active;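 note: kinase came from lysate of stimulated human HepG2 cells; signal reports phosphorylation of biotinylated GST-cJun 1-79 at Ser73 with 10 µM ATP; % is set by controls: 0 for no effect and ±100 for the full control effect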). In a few lines:
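qHTS titrations with 15 min compound pre-incubation before adding ATP (10 uM final). Read-out: AlphaScreen of Ser73-phosphorylated biotin-GST-cJun using HepG2 lysate JNK3 activated by IL-1β and TNFα.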
Background: In Alpha technology, singlet oxygen from a donor bead excites a nearby acceptor bead.

Assay [4] concerns the target DNA dC->dU-editing enzyme APOBEC-3G (Homo sapiens) (UniProt Q9HC16). Description: qHTS for inhibitors of Vif-A3G interactions: Validation (AID 588379). Note: 0% is about no effect. The method in brief:
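Yellow fluorescence (Ex 488, Em 500-530) of Vif-coexpressing HeLa A3G-eYFP cells, scanned by Acumen cytometer, reports blocked A3G degradation. Cells plated at 700/well overnight at 37 deg C before compound addition, then a further overnight compound incubation at 37 deg C.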
A general note: Quantitative high-throughput screening tests each substance at several concentrations.

Assay [5] concerns Zika virus NS2B-NS3 protease. As to the kind of experiment: Primary screen GU AMC qHTS for Zika virus inhibitors (AID 1347154).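 Note: 0% = no-inhibitor control and -100% = no-enzyme control; nearly all actives have a fitted effect of over 70% in size.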 In a few lines:
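Fluorogenic AMC-substrate cleavage by noncovalent NS2B-NS3 protease complex (25 nM, pH 8.0 Tris buffer with Tween 20) followed for 15 minutes at room temperature (~20% conversion). Percent inhibition from ex340/em450 signal change, fitted by 4-parameter Hill equation.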

Assay [6] in a line: Counterscreen qHTS for small molecule stabilizers of the endoplasmic reticulum resident proteome: GLuc-NoTag assay (AID 1508627).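 Note: 0% = thapsigargin alone and -100% = DMSO vehicle control.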 In a few lines: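 Counterscreen line: SH-SY5Y-GLuc-NoTag cells, treated with compound 19 hr before a 4 hr, 100 nM thapsigargin calcium depletion. Secreted Gaussia luciferase in the medium was measured by luminescence after coelenterazine was added (0.07x final), with cells unlysed.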
A general note: The purpose of a counterscreen is to sort out artefacts and off-target activity.

Assay [7] is described as follows: Confirmatory qHTS for small molecule stabilizers of the endoplasmic reticulum resident proteome: Secreted ER Calcium Modulated Protein (SERCaMP) assay (AID 1508628). Note: nearly all actives have a fitted effect of over 40% in size. Note: potency is the fitted concentration of half-maximal effect. The method in brief:
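Reporter secretion upon ER calcium depletion (100 nM thapsigargin, 4 h, 37C) is measured as medium luminescence with coelenterazine, after 16 h compound pretreatment of SH-SY5Y-GLuc-SERCaMP cells; primary at three concentrations up to 38.3 uM, follow-up at 11 (up to 76.6 uM).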

Assay [8] can be described thus: Cell Viability qHTS for small molecule stabilizers of the endoplasmic reticulum resident proteome (AID 1508629).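 Note: human SH-SY5Y neuroblastoma cells carrying the GLuc-SERCaMP reporter; compound exposure about 46 h in total before the viability read; % is set by controls: 0 for no effect and ±100 for the full control effect.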 The note with it: cell viability counter-screen, 100 nM thapsigargin for final 4 h.
Assay [9] in a line: AP1 Signaling Pathway (AID 357; active = well fitted curve in either direction with a large enough effect, not every such curve was filed as active; note: % is set by controls: 0 for no effect and ±100 for the full control effect). The note with it: ME-180 AP-1-bla reporter, EGF-induced, beta-lactamase ratio, 5 h; at 38 µM (top of the series). The method in brief: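 Cells are seeded overnight, exposed to compound titrations and an EC50 level of EGF for 5 hours at 37 °C, then loaded with CCF4 dye for 2.5 hours. Beta-lactamase activity under the AP-1 element is read as a blue/green ratio.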

Assay [10] concerns the target Cytochrome P450 1A2 (Homo sapiens) (UniProt P05177). As to the kind of experiment: p450-cyp1a2 (AID 410; calls by dose curve;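 note: -100% = full effect of reference inhibitor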). The method in brief:
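Luminescent demethylation readout: Luciferin-ME (100uM, equal to Km) turned over by 20nM CYP1A2 for 60 min at room temperature after NADPH regeneration addition, following 10 min compound preincubation. Normalization used 57 uM furafylline as full inhibition.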

Assay [11] is described as follows: NFAT Signaling Pathway (AID 444; active = well fitted curve in either direction with a large enough effect, not every such curve was filed as active;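 note: carbachol stimulus at about its EC50 of 1 µM final; % is set by controls: 0 for no effect and ±100 for the full control effect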). The following applies: Jurkat NFAT-bla M1, carbachol, beta-lactamase ratio, 5 h; at 38 µM (top of the series). In a few lines: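 Read-out: CCF4 FRET ratio (460 nm/530 nm) after 1 h RT dye loading, used for %activity and AC50 from titration series. Cells: Jurkat NFAT-β-lactamase/M1 line, treated with compound plus 1 uM carbachol for 5 h, 37 °C.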

Assay [12] in a line: Stat Signaling Pathway (AID 446; active = well fitted curve in either direction with a large enough effect, not every such curve was filed as active). The note with it: ME-180 (cervical carcinoma) SIE beta-lactamase reporter, IL-6 stimulated, 5 h; at 38 µM (top of the series). In a few lines: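 Overnight-plated ME-180 cells bearing a STAT Inducible Element beta-lactamase reporter; 5 h co-exposure to compound and 40 pM IL-6; values normalized to 300 pM IL-6 and 125 nM JAK inhibitor controls.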
Assay [13] has as its target 3',5'-cyclic-AMP phosphodiesterase 4B (Homo sapiens) (UniProt Q07343). Description: qHTS Assay for Inhibitors of PDE-IV (AID 607; active = well fitted activation curve with a large enough effect in the main read-out, with a control signal flat, not every such curve was filed as active; note: % of control where 0% means no effect). In a few lines: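 Live HEK293 cells with a modified cyclic nucleotide-gated (CNG) channel report intracellular cAMP via membrane-potential dye fluorescence (ex 535/em 590 nm). Endogenous PDE-IV was targeted. Compounds were tested at up to 22.9 uM final; RO 20-1724 100 uM served as control.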

In assay [14] the target is Guanine nucleotide-binding protein G(i) subunit alpha-1 (Homo sapiens) (UniProt P63096). Description: qHTS Assay for Inhibitors of RGS12 GoLoco Motif Activity (Green Fluorophore) (AID 879).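 Note: 0% = labeled peptide with Gαi1 and full inhibition = labeled peptide alone without protein; negative values mean loss of peptide binding seen as reduced polarization.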 In a few lines:
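A drop in FITC polarization marked displacement of the FITC-tagged RGS12 GoLoco peptide (10 nM) from Gαi1 (50 nM). Compounds were incubated 10 min at room temperature in Tris pH 7.5 buffer containing 150 mM NaCl, 0.1 mM GDP and 0.05% NP40; unlabeled peptide titration served as control.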

The target of assay [15] is Cytochrome P450 2C9 (Homo sapiens) (UniProt P11712). As to the kind of experiment: qHTS Assay for Inhibitors and Substrates of Cytochrome P450 2C9 (AID 883). Note: % is set by controls: 0 for no effect and ±100 for the full control effect; nearly all actives have a fitted effect of over 60% in size. The method in brief: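 Inhibition of CYP2C9 is scored as loss of luminescence, with 57uM sulphaphenazole defining 100% inhibition. Substrate Luciferin-H is used at 100uM, equal to its KM; enzyme at 10nM in 25mM KPO4, 60 min at 37C with NADPH regeneration.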
Cytochrome P450 2C9 (Homo sapiens), sequence (P11712 whole entry, looked up): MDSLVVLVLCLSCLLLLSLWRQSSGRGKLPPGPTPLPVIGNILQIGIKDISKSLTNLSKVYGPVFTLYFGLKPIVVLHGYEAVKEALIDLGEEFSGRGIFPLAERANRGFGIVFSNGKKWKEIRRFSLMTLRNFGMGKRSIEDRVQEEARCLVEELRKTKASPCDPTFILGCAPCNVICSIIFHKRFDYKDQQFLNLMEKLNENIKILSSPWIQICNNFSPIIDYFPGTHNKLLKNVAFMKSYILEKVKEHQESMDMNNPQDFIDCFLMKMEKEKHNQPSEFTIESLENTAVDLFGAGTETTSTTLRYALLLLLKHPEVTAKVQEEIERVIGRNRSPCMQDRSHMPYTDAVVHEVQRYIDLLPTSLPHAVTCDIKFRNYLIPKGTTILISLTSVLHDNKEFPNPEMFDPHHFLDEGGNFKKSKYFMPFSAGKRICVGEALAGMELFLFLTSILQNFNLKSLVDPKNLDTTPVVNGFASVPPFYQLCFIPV

Assay [16] is described as follows: Confirmation and Secondary Assay for Modulators of Hemoglobin Beta Chain Splicing at IVS2 654 locus (AID 910).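 Note: HeLa cells stably carrying EGFP split by mutant beta-globin IVS2-654 intron; per-well total GFP intensity by laser scanning cytometry after 2-day treatment; % of control where 0% means no effect.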 In a few lines:
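Readout: per-well total peak green fluorescence (488 nm ex, 500–520 nm em) from objects 5–250 µm, reflecting correct splicing of an EGFP-654 reporter. Compounds were applied for 2 days at 37 °C to overnight-plated HeLa EGFP-654 cells; controls were DMSO and 500 nM IVS2-654 PNA.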

Assay [17] is described as follows: Confirmation and Secondary Assay for Modulators of Hemoglobin Beta Chain Splicing at IVS2 705 locus (AID 930).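 Note: HeLa cells stably expressing the EGFP-705 splicing reporter; GFP fluorescence per well restored by corrected splicing of the IVS2-705 intron in EGFP; % of control where 0% means no effect.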 In a few lines:
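Per-well GFP, captured at 1 x 8 µm resolution with 488 nm excitation, served as the read-out for HeLa EGFP-705 cells incubated 2 days with test compound versus DMSO.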

Assay [18] concerns the target Pyruvate kinase (Leishmania mexicana) (UniProt Q27686). As to the kind of experiment: qHTS Validation Assay for Inhibitors of Leishmania Mexicana Pyruvate Kinase (AID 945).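 Note: 0% = DMSO only neutral control wells.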 The method in brief: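 An endpoint luciferase assay: 0.2 nM LmPYK E451W turns over 0.5 mM PEP with 0.1 mM ADP for 1 h at room temperature, pH 7.2, before PKLight addition. Values are normalized to DMSO-only wells.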

For assay [19], the target named is Pyruvate kinase PKM (Homo sapiens) (UniProt P14618). As to the kind of experiment: qHTS Assay for Activators of Human Muscle Pyruvate Kinase (AID 954; active = well fitted curve in the direction sought with a large enough effect, not every such curve was filed as active;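 note: 0% = uninhibited enzyme and -100% = no enzyme or full thiadiazolimine inhibition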). In a few lines:
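Screening used highly purified human pyruvate kinase M2 under submaximal activity, with PEP at its Km and ADP below Km. After an hour at room temperature, ATP was read by luciferase luminescence.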

Assay [20] deals with Alpha-galactosidase A (Homo sapiens) (UniProt P06280). As to the kind of experiment: Counterscreen for Glucocerebrosidase Inhibitors: qHTS Assay for Human alpha-Galactosidase at pH 4.5 (AID 992). Note: 0% is about no effect. In a few lines: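 Each compound is preincubated briefly with 2 nM enzyme before substrate addition (80 uM); plates then sit 20 min at ambient temperature, are quenched with 1M NaOH/1M glycine, and read fluorometrically.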
Alpha-galactosidase A (Homo sapiens), sequence (P06280 whole entry, looked up): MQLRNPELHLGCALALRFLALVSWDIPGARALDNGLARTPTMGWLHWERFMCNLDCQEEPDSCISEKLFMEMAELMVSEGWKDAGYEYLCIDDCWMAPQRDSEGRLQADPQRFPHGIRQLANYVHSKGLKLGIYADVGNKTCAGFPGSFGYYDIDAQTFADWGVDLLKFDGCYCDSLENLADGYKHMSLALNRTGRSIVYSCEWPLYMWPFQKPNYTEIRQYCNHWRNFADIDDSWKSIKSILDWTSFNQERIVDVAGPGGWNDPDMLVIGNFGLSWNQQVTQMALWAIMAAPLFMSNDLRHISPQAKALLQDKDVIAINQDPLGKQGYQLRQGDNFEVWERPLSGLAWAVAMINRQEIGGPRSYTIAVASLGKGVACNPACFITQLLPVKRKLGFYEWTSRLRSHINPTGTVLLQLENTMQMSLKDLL

The target of assay [21] is alpha-glucosidase (Oryza sativa, rice) (UniProt Q653V4). As to the kind of experiment: Counterscreen for Glucocerebrosidase Inhibitors: qHTS Assay for Rice alpha-Glucosidase at pH 5.0 (AID 997).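 Note: 0% = full activity with enzyme and -100% = basal without enzyme.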 The method in brief: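 Endpoint fluorogenic assay at pH 5.0: compounds (0.7 nM to 77 uM) titrated against 4 nM rice enzyme and 400 uM 4-MU-alpha-glucoside for 20 min at room temperature; NaOH/glycine stop, read ex 365/em 440 nm, Hill-fitted AC50.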

Assay [22] in a line: qHTS Assay for Lipid Storage Modulators (AID 1519; calls by dose curve). The note with it: Drosophila S3 cells, BODIPY lipid droplet/cell ratio, laser cytometry, cells loaded with oleic acid. In a few lines:
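Cells seeded at 5,000 per well were treated with compounds over a concentration series and loaded with oleic acid (400 uM, as added). Lipid droplet fluorescence (488 nm excitation, 500-530 nm channel) was read by laser-scanning cytometry and normalized to 20 uM Triacsin C.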

Results filed as inconclusive are left out. The source made the active and inactive calls. Unless noted, calls come from the whole dose curve; as a rule, active = well fitted curve in the direction sought with a large enough effect; inconclusive = small, poorly fitted or top-dose-only effect, or another doubt; inactive = no such curve, though single readings can be large; an effect the other way counts as inactive or inconclusive.

Glucocorticoid receptor (Homo sapiens), sequence (P04150 whole entry, looked up): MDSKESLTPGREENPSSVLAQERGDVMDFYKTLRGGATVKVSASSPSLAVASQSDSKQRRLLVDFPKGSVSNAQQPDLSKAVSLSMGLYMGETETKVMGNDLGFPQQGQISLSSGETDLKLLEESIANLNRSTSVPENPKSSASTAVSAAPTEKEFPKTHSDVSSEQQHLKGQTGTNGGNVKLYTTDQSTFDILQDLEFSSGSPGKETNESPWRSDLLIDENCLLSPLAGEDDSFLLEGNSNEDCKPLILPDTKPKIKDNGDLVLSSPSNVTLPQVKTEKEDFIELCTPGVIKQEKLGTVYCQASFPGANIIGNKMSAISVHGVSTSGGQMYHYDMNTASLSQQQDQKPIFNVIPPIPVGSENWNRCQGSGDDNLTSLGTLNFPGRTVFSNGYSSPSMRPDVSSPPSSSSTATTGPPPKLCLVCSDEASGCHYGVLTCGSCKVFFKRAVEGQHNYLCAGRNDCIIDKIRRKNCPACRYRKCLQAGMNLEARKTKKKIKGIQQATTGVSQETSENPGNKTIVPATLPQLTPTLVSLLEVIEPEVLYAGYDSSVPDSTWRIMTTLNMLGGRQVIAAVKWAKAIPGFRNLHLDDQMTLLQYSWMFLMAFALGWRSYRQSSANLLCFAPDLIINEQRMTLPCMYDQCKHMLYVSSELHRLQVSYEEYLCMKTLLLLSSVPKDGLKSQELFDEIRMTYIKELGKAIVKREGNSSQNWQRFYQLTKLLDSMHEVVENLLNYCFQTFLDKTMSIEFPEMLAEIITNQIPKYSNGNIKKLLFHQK
Cytochrome P450 1A2 (Homo sapiens), sequence (P05177 whole entry, looked up): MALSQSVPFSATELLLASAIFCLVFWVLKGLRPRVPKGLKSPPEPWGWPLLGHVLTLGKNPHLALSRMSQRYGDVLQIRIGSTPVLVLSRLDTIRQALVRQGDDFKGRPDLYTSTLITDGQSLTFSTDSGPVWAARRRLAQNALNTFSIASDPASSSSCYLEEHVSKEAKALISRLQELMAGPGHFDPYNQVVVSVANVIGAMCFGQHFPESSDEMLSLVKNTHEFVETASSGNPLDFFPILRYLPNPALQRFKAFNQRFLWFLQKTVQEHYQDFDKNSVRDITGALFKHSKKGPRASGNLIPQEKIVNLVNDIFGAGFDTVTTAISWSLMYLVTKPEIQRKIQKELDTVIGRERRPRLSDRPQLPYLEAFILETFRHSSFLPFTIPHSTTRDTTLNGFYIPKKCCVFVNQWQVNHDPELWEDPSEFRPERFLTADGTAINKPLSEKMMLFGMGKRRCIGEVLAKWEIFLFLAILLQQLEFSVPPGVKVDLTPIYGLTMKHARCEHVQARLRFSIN
DNA dC->dU-editing enzyme APOBEC-3G (Homo sapiens), sequence (Q9HC16 whole entry, looked up): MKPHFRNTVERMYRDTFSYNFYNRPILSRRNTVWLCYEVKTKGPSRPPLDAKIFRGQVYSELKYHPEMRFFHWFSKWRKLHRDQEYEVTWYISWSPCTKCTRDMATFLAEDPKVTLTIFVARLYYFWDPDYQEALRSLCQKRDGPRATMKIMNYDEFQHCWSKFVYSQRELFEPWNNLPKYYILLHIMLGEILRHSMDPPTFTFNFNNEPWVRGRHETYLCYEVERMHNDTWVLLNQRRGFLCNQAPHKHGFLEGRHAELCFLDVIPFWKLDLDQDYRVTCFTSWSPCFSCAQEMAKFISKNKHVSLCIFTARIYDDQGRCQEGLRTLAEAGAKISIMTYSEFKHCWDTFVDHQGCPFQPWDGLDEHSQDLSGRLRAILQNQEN
3',5'-cyclic-AMP phosphodiesterase 4B (Homo sapiens), sequence (Q07343 whole entry, looked up): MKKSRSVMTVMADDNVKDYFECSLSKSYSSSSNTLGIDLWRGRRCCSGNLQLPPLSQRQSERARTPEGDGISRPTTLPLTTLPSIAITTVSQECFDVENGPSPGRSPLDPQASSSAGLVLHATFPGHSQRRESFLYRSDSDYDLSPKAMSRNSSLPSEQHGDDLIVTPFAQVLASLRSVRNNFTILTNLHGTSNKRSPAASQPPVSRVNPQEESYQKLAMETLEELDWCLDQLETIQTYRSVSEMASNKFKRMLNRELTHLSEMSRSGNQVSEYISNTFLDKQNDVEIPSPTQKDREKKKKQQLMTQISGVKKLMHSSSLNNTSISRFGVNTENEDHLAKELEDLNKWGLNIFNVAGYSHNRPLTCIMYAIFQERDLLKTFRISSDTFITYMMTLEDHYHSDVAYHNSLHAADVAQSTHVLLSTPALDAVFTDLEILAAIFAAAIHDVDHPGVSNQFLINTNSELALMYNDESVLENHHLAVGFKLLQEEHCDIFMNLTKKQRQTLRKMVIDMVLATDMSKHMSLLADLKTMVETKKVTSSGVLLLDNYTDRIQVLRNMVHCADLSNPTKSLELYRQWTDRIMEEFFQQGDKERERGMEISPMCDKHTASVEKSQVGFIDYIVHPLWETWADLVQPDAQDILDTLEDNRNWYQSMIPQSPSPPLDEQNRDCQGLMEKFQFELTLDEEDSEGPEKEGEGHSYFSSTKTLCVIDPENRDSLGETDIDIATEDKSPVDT
Guanine nucleotide-binding protein G(i) subunit alpha-1 (Homo sapiens), sequence (P63096 whole entry, looked up): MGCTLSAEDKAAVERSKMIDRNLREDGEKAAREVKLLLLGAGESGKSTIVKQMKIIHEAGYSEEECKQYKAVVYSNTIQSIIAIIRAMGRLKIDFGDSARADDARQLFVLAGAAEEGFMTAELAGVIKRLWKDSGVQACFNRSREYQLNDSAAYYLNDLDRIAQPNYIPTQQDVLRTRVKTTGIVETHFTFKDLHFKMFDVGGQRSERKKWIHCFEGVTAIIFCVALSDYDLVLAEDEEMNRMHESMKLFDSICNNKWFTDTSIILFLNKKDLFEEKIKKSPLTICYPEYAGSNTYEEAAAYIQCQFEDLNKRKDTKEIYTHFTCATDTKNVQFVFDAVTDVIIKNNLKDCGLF
Pyruvate kinase PKM (Homo sapiens), sequence (P14618 whole entry, looked up): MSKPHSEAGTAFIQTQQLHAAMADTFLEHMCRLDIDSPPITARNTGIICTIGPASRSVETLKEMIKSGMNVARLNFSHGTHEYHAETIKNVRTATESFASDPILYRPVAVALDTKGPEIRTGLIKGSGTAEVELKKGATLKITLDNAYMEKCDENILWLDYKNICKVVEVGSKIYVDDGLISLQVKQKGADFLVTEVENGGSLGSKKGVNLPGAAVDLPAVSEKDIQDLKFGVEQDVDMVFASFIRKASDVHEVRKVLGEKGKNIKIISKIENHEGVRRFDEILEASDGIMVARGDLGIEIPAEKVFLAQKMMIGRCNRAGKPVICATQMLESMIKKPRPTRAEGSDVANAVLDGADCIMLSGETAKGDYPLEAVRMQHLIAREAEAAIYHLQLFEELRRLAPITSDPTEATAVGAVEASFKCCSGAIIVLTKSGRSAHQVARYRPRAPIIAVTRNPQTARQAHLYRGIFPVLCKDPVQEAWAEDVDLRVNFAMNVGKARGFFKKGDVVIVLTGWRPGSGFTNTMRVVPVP
Pyruvate kinase (Leishmania mexicana), sequence (Q27686 2-499 E452W): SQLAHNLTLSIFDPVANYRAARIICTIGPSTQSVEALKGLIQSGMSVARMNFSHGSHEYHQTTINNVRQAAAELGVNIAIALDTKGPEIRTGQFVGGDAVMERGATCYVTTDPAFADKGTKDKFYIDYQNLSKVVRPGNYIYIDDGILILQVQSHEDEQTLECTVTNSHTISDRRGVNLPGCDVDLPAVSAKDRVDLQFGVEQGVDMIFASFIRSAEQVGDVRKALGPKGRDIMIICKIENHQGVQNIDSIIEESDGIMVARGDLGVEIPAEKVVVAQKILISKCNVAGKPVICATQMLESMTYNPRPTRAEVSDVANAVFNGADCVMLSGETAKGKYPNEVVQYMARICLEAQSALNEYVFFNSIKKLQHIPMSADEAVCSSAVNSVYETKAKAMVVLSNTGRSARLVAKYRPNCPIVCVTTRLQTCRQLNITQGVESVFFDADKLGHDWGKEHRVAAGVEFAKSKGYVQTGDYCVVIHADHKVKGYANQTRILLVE

Take `CN1C[C@H](C(=O)N[C@]2(C)O[C@@]3(O)[C@H]4CCCN4C(=O)[C@H](Cc4ccccc4)N3C2=O)C[C@H]2c3cccc4[nH]cc(c34)C[C@@H]21`: the figures for the Potency in [1], in [2] and in assay [7] were > 46 µM (inactive), > 46 µM (inactive) and 25.1 µM (active), respectively. Moreover, the Potency result in assay [3], in assay [4], in assay [5] and in [6] was “inactive” each time. The max response in assay [8] is 18% (inactive).

With `Oc1cc2c(cc1O)[C@H](c1ccccc1)CNCC2`, the values for the activity change, negative = inhibition in assay [9], in assay [11] and in assay [22] (at 57.5 µM (top of the series)) were -11.5% (inactive), -1.81% (inactive) and -0.123% (inactive), respectively. The Potency result in [10], in [13], in assay [15], in [18], in [4] and in [5] was “inactive” throughout. Further, the Potency result in assay [6] and in assay [7] was “inactive” throughout. In addition, the activity, negative = inhibition in assay [12] was 0.446% (inactive). Besides, the Potency in assay [1] and in assay [2] was > 46 µM (inactive) throughout. Moreover, the compound was called inactive in assay [14], in assay [16], in assay [17], in assay [19], in assay [20] and in assay [21]. The max response was 4.46% in [22] (measured here: cell count channel max response) and 3.98% in assay [22] (measured here: lipid channel max response).

The values above are taken from PubChem BioAssay (NCATS).
